High-throughput results (PubChem)
hcDAF12 agonist = activators of H. contortus DAF-12 nuclear receptor. AID 652067. actives 1.4% (n = 370,000). activation, % at 6.8 µM. HEK293 hcDAF-12 lit1-tk-luc reporter, luminescence; 0% DMSO, 100% Δ7-dafachronic acid;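 active = activation above the mean of all tested compounds plus 3 SD, cut at about 5.5% in these data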;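 note: 100% = response to 3 µM Δ7-dafachronic acid high control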
DAX1 inh-1 = blocks DAX1 repression of SF-1 activated StAR promoter. HEK293T StAR-luciferase reporter, SF-1/DAX-1 repression relief. inhibition, % at 6.8 µM. actives 1.1% (n = 370,000);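 active = inhibition above the mean over all tested compounds plus 3 SD, cut at about 3.6% in these data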;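 note: 0% = DAX-1 cells with DMSO and 100% = cells lacking DAX-1 with DMSO; higher inhibition means more luminescence from relief of DAX-1 repression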
ssDAF12 agonist = activates DAF-12 receptor from parasite S. stercoralis; activation, % at 6.8 µM; actives 1% (n = 370,000); AID 652126; HEK293 ssDAF-12/GRIP1 lit1-tk-luc reporter, luminescence; % of 3 µM dafachronic acid response;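 active = activation above the mean over all tested compounds plus 3 SD, cut at about 0.9% in these data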;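 note: 0% = DMSO-only wells and 100% = 3 µM delta7-dafachronic acid wells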
hgDAF-12 ag = hgDAF-12 agonism, primary luciferase screen. HEK293 GAL4-hgDAF12 UAS-luciferase reporter, agonist luminescence; normalized to butyrate control. activation, % at 6.8 µM. actives 1.8% (n = 370,000). AID 687014;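 active = activation above a cutoff set at the mean of all screened compounds plus 3 SD, cut at about 10% in these data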;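 note: 0% = DMSO wells and 100% = sodium butyrate wells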
FXN GAA850 act = frataxin GAA850 promoter activation; HEK293 lucGAA850 FXN promoter luciferase reporter, 24 h; percent of 10 µM SAHA response; activation, % at 6 µM; actives 0.56% (n = 360,000);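 active = activation above the average of all compounds screened plus 3 SD, cutoff fixed separately per campaign, cut at about 7.5% in these data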;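 note: 0% = DMSO wells and 100% = 10 µM SAHA wells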
DAX1 inh-2 = inhibitors of human orphan nuclear receptor DAX1 (NR0B1); P51843; HEK293 Gal4-DAX1 luciferase reporter, luminescence; inhibition, % at 6.75 µM; actives 0.99% (n = 340,000);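 active = inhibition above the mean over all tested compounds plus 3 SD, cut at about 4.2% in these data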;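 note: 0% = DAX1-transfected cells with DMSO and 100% = empty-vector control cells with DMSO; inhibition shows as a rise in luminescence from relieved DAX1 repression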
Target sequence (P51843 207-470 limits assumed): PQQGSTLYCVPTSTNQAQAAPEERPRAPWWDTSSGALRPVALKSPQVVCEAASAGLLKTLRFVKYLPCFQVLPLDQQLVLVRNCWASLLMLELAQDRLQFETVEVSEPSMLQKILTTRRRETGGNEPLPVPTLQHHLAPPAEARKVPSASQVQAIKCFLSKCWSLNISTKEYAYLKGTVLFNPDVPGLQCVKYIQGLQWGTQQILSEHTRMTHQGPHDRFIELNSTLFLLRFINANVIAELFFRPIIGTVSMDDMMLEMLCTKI
LXRb hcDAF ctr = LXR-beta agonism as hcDAF-12 counter-screen | shares compounds with hcDAF12 agonist | HEK293 Gal4-LXR tk-luc reporter, luminescence, 24 h; normalized: DMSO 0%, positive control 100% | activation, % at 6.8 µM | 3,400 tested, under 10 active | AID 743027;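 active = mean percent activation of the reporter above a cutoff set as the average over tested compounds plus their standard deviation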
hcDAF12 ag = hcDAF-12 agonism, confirmation assay. HEK293 hcDAF-12 lit1-tk-luc reporter, luminescence; % of Δ7-dafachronic acid response. shares compounds with hcDAF12 agonist. actives 61% (n = 3,400). activation, % at 6.8 µM;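 active = mean activation across triplicate tests above the threshold derived from the earlier primary screen, cut at about 5.5% in these data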;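 note: 0% = DMSO only wells and 100% = 3 µM Δ7-dafachronic acid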
* hit, by the source's call; . = not tested or not shown. Hits are enriched below; roughly 4.5% of the tested compounds scored in any of these assays.

SMILES	hcDAF12 agonist	DAX1 inh-1	ssDAF12 agonist	hgDAF-12 ag	FXN GAA850 act	DAX1 inh-2	LXRb hcDAF ctr	hcDAF12 ag
O=C1C(c2ccnc3ccccc23)=C(O)c2ccccc21	26.2*	3.5	3.3*	16.0*	3.3	1.3	1.8	19.7*
N=C(N=C(N)N)N1CCc2ccccc21	-1.5	0.9	-1.2	-0.1	2.7	0.2	.	.
O=C(CSc1ccccn1)Nc1nc2ccccc2s1	4.8	-0.2	-1.8	9.7	0.3	1.8	.	.
COC(=O)[C@]1(Cc2ccccc2)N[C@H](CN(C)C(=O)Nc2ccc(C(F)(F)F)cc2)[C@@H]2C(=O)N(Cc3ccccc3)C(=O)[C@@H]21	1.6	2.9	-0.9	0.6	-1.8	-0.1	.	.
CCOC(=O)c1c(NC(=S)Nc2ccccc2)sc(C)c1C	1.7	0.3	-0.8	-0.1	-0.2	1.8	.	.
C/C(=N/NC(=O)c1cccs1)c1cccs1	6.9*	1.8	0.4	12.7*	5.8	7.1*	0.6	3.8
O=C(OCCN1CCN(C2CN(Cc3cn(Cc4cccc(F)c4)nn3)S(=O)(=O)C2)CC1)c1cc2ccccc2o1 (stereo not given)	0.3	-0.4	-1.4	2.4	.	.	.	.
CC(=O)Nc1ccc(OCc2cn(CC(=O)c3ccc(O)cc3)nn2)cc1	-0.5	0.5	-0.2	-1.7	0.2	2.0	.	.
CCOC(=O)C1(C)CCCN1C(=O)c1ccccc1F (stereo not given)	7.1*	0.0	-0.5	2.4	0.6	.	-0.4	0.2
Nc1[nH]c2cc(C(F)(F)F)ccc2c1C(=O)NCc1ccc(F)cc1	7.0*	-0.9	-0.2	-0.4	.	.	-0.3	4.4
CC1CCCCN1C(=O)CSCC(=O)Nc1nc(-c2cccs2)cs1 (stereo not given)	6.6*	0.6	-0.2	6.8	1.4	1.1	-0.2	2.0
Cc1ccccc1C(=O)Nc1ccc2c(c1)OCO2	6.8*	3.0	0.1	12.9*	-0.1	-1.2	1.6	4.7
CNC(=O)NC(=O)C(OC(=O)CCNS(=O)(=O)c1ccccc1)c1ccccc1 (stereo not given)	7.2*	0.4	-0.4	1.4	0.5	0.6	-0.1	1.4
Cn1c(NCc2ccccc2O)nc2ccccc21	2.3	1.6	0.1	9.4	0.0	2.3	.	.
Cc1ccc(S(=O)(=O)N2C(N)=C(C(=O)NCc3ccc(Br)cc3)C(c3ccc(Cl)cc3)C2C(=O)c2ccccc2)cc1 (stereo not given)	1.2	.	-1.9	1.5	.	.	.	.
COc1ccc(CCNC(=O)CC(Cc2ccccc2)C(=O)O)cc1OC (stereo not given)	-1.8	2.1	-0.6	-3.5	-0.8	1.0	.	.
CCOC(=O)[C@]12CCCC=C1N(CCc1ccc(Cl)cc1)C(=O)[C@@H]2CC(=O)NCCC(C)C	-2.9	-0.4	-1.5	1.3	.	.	.	.
CCc1ccc(C(=O)NNC(=O)CN2C(=O)NC(CC)(c3ccccc3)C2=O)cc1 (stereo not given)	-0.2	-0.5	-0.4	-0.3	-2.7	0.7	.	.
COc1ccc(OC)c(C2CC(=O)N3CN(c4ccccc4F)CSC3=C2C#N)c1 (stereo not given)	6.8*	0.2	-0.7	0.6	-1.9	-0.6	-0.3	0.7
Cc1ccc2[nH]c(=O)c(CN(Cc3nnnn3C3CCCC3)C3CCCCC3)cc2c1	1.2	0.5	-1.5	0.4	-2.7	0.9	.	.
CC(=O)Nc1ccc(S(=O)(=O)Nc2nc3ccccc3s2)cc1	1.2	-0.1	-0.7	3.0	0.5	-0.8	.	.
CN(C)S(=O)(=O)c1ccc(C(=O)Oc2ccccc2)cc1	12.0*	-0.6	-1.2	2.1	1.8	0.9	-0.1	0.7
CCN(C[C@H]1N[C@@](CC)(C(=O)OC)[C@H]2C(=O)N(C)C(=O)[C@@H]12)C(=O)c1ccc(F)cc1	12.5*	0.6	-1.0	-3.9	0.4	0.7	-0.1	2.9
O=C(NC(=S)Nc1cccc2ncccc12)c1cccs1	-2.1	-0.7	-1.3	3.4	-0.2	-1.3	.	.
COC(=O)[C@H](C(C)C)N1Cc2nnn(Cc3ccc(C)cc3)c2-c2cc(F)ccc2S1(=O)=O	-0.3	-0.6	-1.2	-3.1	.	.	.	.
